The results in this text go back to PubChem BioAssay (NCI).

“And” between values parts separate entries of the source, which are not always exact repeats. Identical values can stand only once. The panel holds about 83,000 compounds, 20% with a hit somewhere; the sample as a whole holds those more often.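 Step 1: grow cells in 96-well plates. Step 2: add test compound at a single concentration. Step 3: incubate 48 h. Step 4: record percent growth.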 Unmarked numbers belong to inactive results. The source made the active and inactive calls. How the source made its calls: active means growth percent below 10; inactive means the rest.

The test system of this experiment is MDA-MB-468 breast. In words: NCI-60 one-dose screen, 48 h (100 = growth as untreated, 0 = no growth, -100 = all killed). Conditions: 10 µM unless noted.
For `CC[C@H](C)[C@H](NC(=O)[C@H]1CCCCN1C)C(=O)N(C)[C@H](C[C@@H](O)c1nc(C(=O)N[C@@H](Cc2ccccc2)C[C@H](C)C(=O)O)cs1)C(C)C`, the growth was 70.1%.
For `Cc1cccc(N2CCN(C(C)C#N)CC2)c1` (stereo not given), the growth was 100%.
Then `COC(=O)C12CC(NC(=O)c3csc([C@@H](C[C@H](C(C)C)N(C)C(=O)[C@@H](NC(=O)[C@H]4CCCCN4C)C(C)C)OC(C)=O)n3)(C1)C2`, with 42.5%; and `CC1([N+](=O)[O-])COP(=O)(Nc2ccc(F)cc2)OC1` (stereo not given), with 110%.
Regarding `O=C(NCCCN1CC1)Nc1cccc2ccccc12`, the growth is 103% and 90.7%.
Then `COc1cc(/C=C/[N+](=O)[O-])cc(Br)c1OC`, with -34.7% (active).
In the case of `COc1cc(/C=C(/C)[N+](=O)[O-])ccc1O`, the growth is -85.4% (active) and -90.3% (active).
As to `CC(C)COC(=O)Cc1ccccc1`, the growth was 101%.
In the case of `O=C(N/N=C\c1ccc(N(CCCl)CCCl)cc1)c1cccc([N+](=O)[O-])c1` it was 68.1%; in that of `CC1(C)N(Nc2ccccc2)C(=O)C2CCCN21` (stereo not given), 79.2%; in that of `COc1ccccc1/C=C(/C)[N+](=O)[O-]`, 14.4% and 103%.
Turning to `CC[C@H](C)[C@H](NC(=O)c1ccccn1)C(=O)N(C)[C@H](C[C@@H](OC(C)=O)c1nc(C(=O)N[C@@H](Cc2ccccc2)C[C@H](C)C(=O)OC)cs1)C(C)C`, the growth was -7.06% (active).
Then `COC(=O)[C@@]1(C)CC[C@]2(C)CC[C@]3(C)C4=CC=C5C(=CC(=O)C(O)=C5C)[C@]4(C)CC[C@@]3(C)[C@@H]2C1`, with -66.9% (active); and `CCC(C)(C)O`, with 104%.
With `CCOC(=O)/C(C#N)=C/c1ccc(N(CCCl)CCCl)cc1`, the growth is 64.2%.
In the case of `CNC(=O)Oc1ccc2c(c1)OCO2` it was 94.6%.
In the case of `COc1cccc(/C=C/[N+](=O)[O-])c1` it was 25.8%.
Regarding `O=[N+]([O-])CC(O)C(Cl)(Cl)Cl` (stereo not given), the growth is 102%.
Take `Oc1ccccc1-c1ccccc1`: the growth was 105% and 103%.
Then `CC(C)OC(=S)[S-].[Au+].c1ccc([PH+](c2ccccc2)c2ccccc2)cc1`, with -32.3% (active); and `Nc1c(Br)cc([N+](=O)[O-])cc1[N+](=O)[O-]`, with 95.5%.
In the case of `O=c1[nH]c(=O)[nH]c(=O)[nH]1` it was 146%.
Then `O=[N+]([O-])c1ccc(N2CCOCC2)c2c1no[n+]2[O-]`, with 2.62% (active); and `C=CCN1C(=O)C(CC)(CCC(C)C)C(=O)NC1=S` (stereo not given), with 102%; and `O=C1C(N2CC2)=C(N2CC2)C(=O)C(N2CC2)=C1N1CC1`, with 0.964% (active).
Consider `CC(=O)O[C@H](C[C@H](C(C)C)N(C)C(=O)[C@@H](NC(=O)[C@H]1CCCCN1C)C(C)(C)C)c1nc(C(=O)N[C@@H](Cc2ccccc2)C[C@H](C)C(=O)O)cs1`, for which the growth was 4.72% (active).
In the case of `COC(=O)[C@@H](C)C[C@H](Cc1ccc(F)cc1)NC(=O)c1csc([C@@H](C[C@H](C(C)C)N(C)C(=O)[C@@H](NC(=O)[C@H]2CCCCN2C)C2CC2)OC(C)=O)n1` it was 22.5%; in that of `COC12CC3C4=CCOC5CC(=O)N6c7ccccc7C1(CCN2C4)C6C53` (stereo not given), 102%; in that of `CC(=O)C(N)Cc1ccccc1` (stereo not given), 97%.
In the case of `Cc1ccc2oc(=O)c3c(c2c1)OC(N)=C(C#N)C3c1ccco1` (stereo not given) it was 91.4%; in that of `C#Cc1ccc2c(c1)C(c1ccccc1)=NCC(=O)N2C`, 20.8%.
Then `CNC(=O)Oc1cccc(OC)c1`, with 106%; and `N#C[Se]CCN1C(=O)C2C(C1=O)[C@H]1C=C[C@@H]2S1` (stereo not given in full), with -19.7% (active); and `CCC(=O)Nc1ccc(Cl)c(Cl)c1`, with 101%.
Turning to `O=[N+]([O-])c1ccc(CI)cc1`, the growth is 75.6%.
In the case of `O=C1CN=C(c2ccc(Cl)cc2)c2sccc2N1` it was 104%.
Then `[Cl][Hg][c]1ccc2ccccc2c1`, with -83.2% (active); and `C/C1=C/C(=O)O[C@@H]2C[C@@H](CC[C@H](C)/C=C\C=C\CC1)O[C@@](OCCc1ccccc1)([C@@H]1CSC(=O)N1)C2`, with 12.2%; and `OCCCCCNC1CCCCC1`, with 97.6%.
In the case of `N#CCCNc1ccccc1` it was 108%.
